Screening results deposited in PubChem BioAssay by Broad Institute.
Sampled rows, rich in hits. Any-hit rate of the full collection: about 7.8%.
MITF inh – inhibitors of MITF, primary screen, MITF inhibitor project, cell-based, luminescence; TRPM1 promoter luciferase, 24 h; 0.28% of 37,000 active; inhibition, % (test concentration not listed); in the data active = inhibition above about 85%; inconclusive = no clear call, values can overlap the other calls; inactive = below about 68%;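 note: human melanocyte line stably carrying TRPM1 promoter luciferase reporter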
NOMO-1 viab – NOMO-1 AML cell viability reduction, primary screen, STK33 inhibitor project, CellTiter-Glo luminescence. NOMO-1 AML viability, 72 h. inhibition, % (no concentration beside the values). 7.5% of 37,000 active; in the data active = inhibition above about 80%; inconclusive = no clear call, values can overlap the other calls
Shh pathway inh – Hedgehog pathway signaling inhibitors, primary screen, luminescence, Shh-LIGHT2 cells, Gli-luciferase; Shh-LIGHT2 Gli-luciferase reporter, 30 h; inhibition, % (test concentration not listed); 2.1% of 22,000 active;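 active = mean inhibition across valid replicates above about 65%, limit read from the data; inconclusive = mean under the limit, yet half or more replicates past it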;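 note: pathway switched on by Shh-conditioned medium diluted 1 in 25 in low serum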
A number is an active result.

`COC(=O)c1cccc(NC(=O)CN(c2ccc(Br)c(C)c2)S(C)(=O)=O)c1C` gave MITF inh inactive and NOMO-1 viab inactive.
For COc1ccc(CN(C)C[C@@H]2Oc3ccc(NC(=O)Nc4ccccc4)cc3CC(=O)N([C@@H](C)CO)C[C@@H]2C)cc1 the results were MITF inh inactive and NOMO-1 viab inactive.
`CCc1ccc(/C(C#N)=C/C=C/c2ccccc2)cc1` gave MITF inh inactive, NOMO-1 viab 115 and Shh pathway inh inactive.
Screening O=C(CSc1ncn[nH]1)Nc1ccc(-c2nc3ccccc3s2)cc1 returned MITF inh inactive and NOMO-1 viab inactive.
CN(CC(=O)Nc1ccccc1-c1ccccc1)S(=O)(=O)c1cc(Cl)ccc1Cl was read as MITF inh inactive and NOMO-1 viab inactive.
`COc1cc(NC(=O)CCN2C(=O)c3ccccc3C2=O)cc(OC)c1` gave MITF inh inactive and NOMO-1 viab inactive.
For COc1c2occc2c(OC)c2c(=O)cc(CO[C@@H]3O[C@H](CO)[C@@H](O)[C@H](O)[C@H]3O)oc12 the results were MITF inh inactive, NOMO-1 viab inactive and Shh pathway inh inactive.
For O=C(Cn1c2ccccc2n2nc(-c3cccs3)nc12)c1ccc(Cl)cc1 the results were MITF inh inactive and NOMO-1 viab 115.
`C[C@H](CO)N1C[C@H](C)[C@H](CN(C)Cc2ccc(-c3ccccc3)cc2)Oc2ccc(NC(=O)CCCCCC(=O)Nc3ccccc3N)cc2CC1=O` gave MITF inh inactive and NOMO-1 viab 139.2.
`CCCCN1C(=O)/C(=C2\SC(=Nc3ccc(Cl)cc3)N(C)C2=O)c2ccccc21` gave MITF inh inactive, NOMO-1 viab inactive and Shh pathway inh inactive.
`CCCCC1=NC2(CCCC2)C(=O)N1Cc1ccc(-c2ccccc2-c2nn[nH]n2)cc1` gave MITF inh inactive, NOMO-1 viab inactive and Shh pathway inh inactive.
Screening O=C(CC1NC2CCCCC2NC1=O)Nc1ccc2c(c1)OCCO2 (stereo unspecified) returned MITF inh inactive and NOMO-1 viab inactive.
COc1ccc(OC)c(NC(=O)COc2cc(C)c(Br)cc2C)c1 was read as MITF inh inactive and NOMO-1 viab inactive.
For NC(=Nc1ccccc1)NC(=O)c1nc(Cl)c(N)nc1N the results were MITF inh inactive, NOMO-1 viab 119.4 and Shh pathway inh inactive.
`COc1ccc(OC)c(NC(=O)CSc2nnc(-c3cccnc3)s2)c1` gave MITF inh inactive and NOMO-1 viab 110.
For C[C@@H]1CN([C@H](C)CO)C(=O)c2cc(NC(=O)Nc3ccc(F)cc3)ccc2O[C@H]1CN(C)C(=O)Nc1ccc(C(F)(F)F)cc1 the results were MITF inh inactive, NOMO-1 viab inactive and Shh pathway inh inactive.
For Cc1cc(OCC(=O)Nc2ccccc2C(=O)O)cc(C)c1Cl the results were MITF inh inactive and NOMO-1 viab inactive.
CCn1c(SCC(=O)Nc2cccc(C(F)(F)F)c2)nnc1-c1ccc(C)cc1 was read as MITF inh inactive and NOMO-1 viab inactive.
`CCC(=O)OCC(=O)[C@@]1(OC(=O)CC)[C@H](C)CC2C3C([C@@H](O)C[C@@]21C)[C@@]1(C)C=CC(=O)C=C1C[C@H]3Cl` (stereo partly specified) gave MITF inh inactive, NOMO-1 viab inactive and Shh pathway inh 68.
Cc1ccc2ccc(C(Nc3ccccn3)c3ccc(C(C)C)cc3)c(O)c2n1 (stereo unspecified) was read as MITF inh inactive and NOMO-1 viab 108.
For Cc1ccc(S(=O)(=O)Nc2cccc3c2O[C@H](CN(C)Cc2ccc(C(=O)Nc4ccccc4N)cc2)[C@H](C)CN([C@H](C)CO)C3=O)cc1 the results were MITF inh inactive and NOMO-1 viab 128.6.
COc1ccc(CCNC(=O)c2cc(-c3cccnc3)nc3c(Cl)cccc23)cc1OC was read as MITF inh inactive and NOMO-1 viab inactive.
CSc1ccc(S(=O)(=O)NCc2ccccn2)cc1 was read as MITF inh inactive and NOMO-1 viab inactive.
For CCc1ccc(C(Nc2cc(C)ccn2)c2ccc3cccnc3c2O)cc1 (stereo unspecified) the results were MITF inh inactive and NOMO-1 viab 112.
